This passage reports Potency and outcome results from PubChem BioAssay (NCATS).

SMILES strings stand for the structures. Inconclusive results are not listed. Calls of active or inactive are those of the source. Calls follow the shape of the dose curve; as a rule, active = well fitted curve in the direction sought with a large enough effect; inconclusive = small, poorly fitted or top-dose-only effect, or another doubt; inactive = no such curve, though single readings can be large; an effect the other way counts as inactive or inconclusive.

A short description of assay [1]: OV-KATE Cancer Cell Toxicity qHTS against the NCATS CANVASS Library (AID 1347345). Also: potency is read from the fitted curve at half-maximal effect. An outline of the steps:
(§1)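 Step one: seed 1000 cells per well. Step two: incubate 4 h. Step three: add test compounds in 11 concentrations. Step four: culture 72 h, then add CellTiter-Glo and record luminescence after 15min.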

The nature of assay [2]: SW1088 Cancer Cell Toxicity qHTS against the NCATS CANVASS Library (AID 1347350). Also: nearly all actives have a fitted effect of over 75% in size. Also: potency is read from the fitted curve at half-maximal effect. An outline of the steps: as §1
On the technique in general: Quantitative high-throughput screening tests each substance at several concentrations.

Assay [3] can be described thus: A2780 Cisplatin Sensitive Ovarian Cancer Cell Toxicity qHTS against the NCATS CANVASS Library (AID 1347353). Also: nearly all actives have a fitted effect of over 60% in size. Also: potency is read from the fitted curve at half-maximal effect. The method, boiled down:
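A2780 cells, 750/well, settled 4 h at 37 °C, then treated with an 11-point compound series for 72 h. Viability was read as ATPLite luminescence after 10 min at room temperature, with bortezomib as control.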

Assay [4] is described as follows: HEK-293 Cancer Cell Toxicity qHTS against the NCATS CANVASS Library (AID 1347355). Also: nearly all actives have a fitted effect of over 65% in size. Also: potency is read from the fitted curve at half-maximal effect. The method, boiled down: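 Cells at 1000/well were given compound 4 h after plating in an 11-point series. Viability was read by CellTiter-Glo luminescence after 72 h at 37 degrees C.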
The nature of assay [5]: HPAF-II 12hr Apoptosis Induction qHTS against the NCATS CANVASS Library (AID 1347358). An outline of the steps:
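HPAF-II cells, 500/well in DMEM + 10% FBS, exposed 12 hours at 37 degrees C to compound (11-point). Caspase-Glo 3/7 added for 15 min at room temperature; luminescence reflects caspase-3/7 activity.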

For assay [6], the target named is Luciferin 4-monooxygenase (Photinus pyralis) (UniProt P08659). The assay can be described thus: Firefly luciferase counterscreen qHTS: Assay Interference Panel against the NCATS CANVASS Library (AID 1347363). Also: series mostly up to about 57 µM. The method, boiled down:
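Purified P. pyralis luciferase was added to compounds (11-point series) preincubated 15 min at room temperature with substrate containing 0.013 mM D-luciferin and 0.013 mM ATP; luminescence was read after 5 min.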
In general terms: The purpose of a counterscreen is to sort out artefacts and off-target activity.

Assay [7] is described as follows: KB-8-5-11 Cancer Cell Toxicity qHTS against the NCATS CANVASS Library (AID 1347364). Also: nearly all actives have a fitted effect of over 75% in size. Also: potency is read from the fitted curve at half-maximal effect. The method, boiled down: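 KB-8-5-11 cells, 500/well in DMEM + 10% FBS, given compounds in an 11-point series. Incubated 72 h at 37 °C. Viability by CellTiter-Glo luminescence. Confirmation also run with 1 uM tariquidar.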
A short description of assay [8]: SDT Cancer Cell Toxicity qHTS against the NCATS CANVASS Library (AID 1347365). Also: nearly all actives have a fitted effect of over 60% in size. Also: potency is read from the fitted curve at half-maximal effect. An outline of the steps:
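SDT dog glioma cells (500/well) exposed to an 11-point compound series for 72 hr at 37C, 5% CO2. Cytotoxicity read as ATP content by CellTiterGlo luminescence; bortezomib titration as control.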

Assay [9] in a line: G06 Cancer Cell Toxicity qHTS against the NCATS CANVASS Library (AID 1347368). Also: nearly all actives have a fitted effect of over 60% in size. Also: potency is read from the fitted curve at half-maximal effect. An outline of the steps:
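G06 dog glioma cells, 500 per well, exposed 72 hr at 37C, 5% CO2 to compounds in an 11-point series. Cytotoxicity read as ATP content by CellTiterGlo luminescence.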

Assay [10] is described as follows: MCF7 Cancer Cell Toxicity qHTS against the NCATS CANVASS Library (AID 1347369). An outline of the steps:
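MCF7, 500 cells/well; cpds 11-pt qHTS; 72 hr, 37C/5% CO2; CellTiterGlo ATP luminescence.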

Assay [11] can be described thus: qHTS for ATAD5 Antagonist screened against the NCATS CANVASS Library (AID 1347370). Also: nearly all actives have a fitted effect of over 65% in size. Also: potency is read from the fitted curve at half-maximal effect. An outline of the steps: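 HEK293T cells with stably integrated ATAD5-luciferase reporter, 2000/well, 5 h attachment; compounds plus 10 µM 5-fluorouridine, 16 h at 37 °C. Luciferase luminescence read, with CellTiter-Fluor viability read first.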
A short description of assay [12]: J3T Cancer Cell Toxicity qHTS against the NCATS CANVASS Library (AID 1347371). The method, boiled down: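 J3T dog glioma cells, 500 per well, treated 72 h at 37C with compounds (11-point qHTS); viability from ATP content by CellTiterGlo luminescence; bortezomib titration as control.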
Assay [13] is described as follows: qHTS for Hypoxia signaling pathway (HIF-1) antagonists against the NCATS CANVASS Library (AID 1347374). Also: nearly all actives have a fitted effect of over 60% in size. Also: potency is read from the fitted curve at half-maximal effect. The method, boiled down:
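HRE-bla ME-180 cells in medium with 0.5% dialyzed FBS received compounds (11-point series) plus CoCl2 (60 uM addition stock) for 17 hrs at 37C. Beta-lactamase activity read with CCF4 (405 nm ex, 460/530 nm em); CellTiter-Glo viability measured in same wells.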

Assay [14] in a line: qHTS for H2AX Agonists against the NCATS CANVASS Library (AID 1347378). An outline of the steps:
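CHO-K1 cells were plated overnight at 37C, then exposed to compounds (concentration series, 0.76% DMSO final) for 3 hr at 37C. Lysates received Eu-cryptate anti-pH2AX (S139) and d2 anti-H2AX antibodies; after 24 hr at room temperature, TR-FRET 665/620 nm ratio was read.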

The nature of assay [15]: Inflammasome Signaling qHTS Counterscreen: IL-1-beta AlphaLISA counterscreen against the NCATS CANVASS Library (AID 1347381).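 Also: cell-free check with purified IL-1β in medium and no THP-1 cells; series mostly up to about 57 µM.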 An outline of the steps:
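Cell-free interference check: compounds added to medium spiked with 4 pg purified IL-1β. Anti-IL-1β acceptor beads (6 ug/mL) with 0.6 nM biotinylated antibody added for 1 h at RT, then streptavidin donor beads (24 ug/mL) for 30 min in the dark. AlphaLISA read at 680/615 nm.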

Assay [16] is described as follows: qHTS for activators of Nrf2/ARE signaling pathway screened against the NCATS CANVASS Library (AID 1347391). Also: nearly all actives have a fitted effect of over 60% in size. Also: potency is read from the fitted curve at half-maximal effect. The method, boiled down:
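ARE-bla HepG2 beta-lactamase reporter cells exposed to compounds for 16 h at 37C; CCF4 substrate 2 h, fluorescence at ex 405 nm, em 460/530 nm. Viability by CellTiter-Glo luminescence.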

Assay [17] is described as follows: qHTS for inhibitors of Wild type Zika virus screened against the NCATS CANVASS Library (AID 1347396).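 Also: ATP luminescence of surviving cells so rescue from viral cell killing; series mostly up to about 46 µM.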 An outline of the steps:
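Luminescent CellTiter Glo read-out of virus-induced cytotoxicity, 72 h post-infection, in Vero 766 cells. Compounds were tested at 11 concentrations; uninfected, vehicle-treated wells defined 100% inhibition.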

Assay [18] in a line: qHTS for inhibitors of ER calcium dysfunction: SERCaMP assay screened against the NCATS CANVASS Library (AID 1347393). Also: nearly all actives have a fitted effect of over 40% in size. Also: potency is read from the fitted curve at half-maximal effect. The method, boiled down:
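qHTS in SH-SY5Y reporter cells: 16 h compound pretreatment, 4 h thapsigargin, then secreted Gaussia luciferase measured by luminescence.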

The nature of assay [19]: Secretion counterscreen for inhibitors of the SERCaMP assay screened against the NCATS CANVASS Library (AID 1347390).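 Also: light from luciferase secreted into medium read as a measure of general secretion.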 Also: potency is read from the fitted curve at half-maximal effect. The method, boiled down:
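SH-SY5Y cells expressing constitutively secreted GLuc, 1000 cells/well, attached 4 h at 37C, then exposed to compounds (0.001 - 77 uM, 11-pnt series) for 20 h. Coelenterazine added; luminescence read to flag secretory-pathway interferers.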

Assay [20] can be described thus: qHTS for ATAD5 Agonist screened against the NCATS CANVASS Library (AID 1347367).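 Also: luciferase reporter driven by ATAD5 which rises upon DNA damage.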 The method, boiled down: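 HEK293T cells stably carrying an ATAD5-controlled luciferase reporter (2000 cells/well) attached for 5 hr, then received compounds in an 11-point series for 16hr at 37C. Luminescence was read after a 30 min room-temperature reagent step.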

Chain of Luciferin 4-monooxygenase (Photinus pyralis) (P08659 whole entry, looked up): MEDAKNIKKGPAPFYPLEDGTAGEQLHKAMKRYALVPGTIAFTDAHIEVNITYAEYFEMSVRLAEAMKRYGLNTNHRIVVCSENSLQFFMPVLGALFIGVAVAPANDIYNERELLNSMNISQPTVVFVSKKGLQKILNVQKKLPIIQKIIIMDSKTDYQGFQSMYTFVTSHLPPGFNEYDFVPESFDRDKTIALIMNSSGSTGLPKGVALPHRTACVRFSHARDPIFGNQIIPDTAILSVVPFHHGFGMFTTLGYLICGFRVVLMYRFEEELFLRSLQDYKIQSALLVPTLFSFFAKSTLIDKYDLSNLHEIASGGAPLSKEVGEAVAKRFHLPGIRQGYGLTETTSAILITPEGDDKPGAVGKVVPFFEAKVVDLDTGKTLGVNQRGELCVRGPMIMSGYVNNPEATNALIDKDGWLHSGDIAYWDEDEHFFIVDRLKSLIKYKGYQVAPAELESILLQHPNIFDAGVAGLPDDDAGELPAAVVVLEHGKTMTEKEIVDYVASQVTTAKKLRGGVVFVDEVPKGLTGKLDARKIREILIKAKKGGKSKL

As for `COc1cc2ccc(=O)oc2c(O)c1O[C@@H]1O[C@H](CO)[C@@H](O)[C@H](O)[C@H]1O`, the Potency entry in assay [1], in [2], in assay [3], in [4], in assay [5] and in assay [6] was “inactive” in each case. The Potency entry in assay [7], in assay [8], in assay [10], in assay [11], in assay [12] and in assay [13] was “inactive” each time. The Potency result in [14] and in assay [16] was “inactive” throughout. Besides, in assay [9], the Potency was 8.12 µM (active). For the same compound, the compound was classed as inactive in assay [15] and in assay [17].
As for `O=C1c2c(O)cc(O)cc2OC(c2ccc(O)cc2)C1O` (stereo not drawn), the Potency result in assay [1], in assay [2], in assay [3], in assay [4], in [6] and in assay [7] was “inactive” in each case. Also, the Potency result in assay [8], in [9], in [10], in [11], in assay [12] and in [16] was “inactive” in each case. The result in [15] and in assay [17] was inactive.
For the compound `CN1CCc2cc3c(c4c2C1(C)C(=O)c1cc(O)ccc1-4)OCO3` (stereo not drawn), the Potency entry in [2], in [5], in [6], in assay [12], in [14] and in assay [16] was “inactive” in each case. Also, the Potency in assay [4] is 18.7 µM (active); in assay [7], 23.5 µM (active); in assay [8] it was 1.48 µM (active); in [9] it was 1.18 µM (active); in assay [11], 13.2 µM (active); in [13], 13.3 µM (active). Moreover, the Potency in assay [18] was 19.3 µM (active). Further, the result in assay [17] was inactive.
Take `COc1cc2c(cc1OC)[C@@H](c1ccc3c(c1)OCO3)C(C)[C@@H](C)C2=O` (stereo partly drawn): the Potency entry in [1], in assay [10], in [12], in assay [13], in assay [14] and in [19] was “inactive” in each case. Also, the Potency is 11.7 µM (active) in assay [11] and 34.3 µM (active) in [18]. Besides, in assay [15], the call was inactive.
On to `COc1ccc([C@@H]2c3cc4c(cc3C(=O)C(C)C2C)OCO4)cc1OC` (stereo partly drawn), for which the Potency result in assay [1], in assay [2], in assay [3], in assay [4], in [5] and in [6] was “inactive” each time. Besides, the Potency result in [8], in [20], in assay [9], in [10], in assay [12] and in assay [13] was “inactive” each time. Besides, in [14], the Potency entry is “inactive”. In addition, the compound was called inactive in assay [15] and in assay [17]. In assay [18], the Potency was 7.67 µM (active).
Take `C[C@H]1CCC2(OC1)O[C@H]1C[C@H]3[C@@H]4CC(=O)[C@]5(O)C[C@H](O)CC[C@@]5(C)[C@H]4CC[C@@]3(C)[C@H]1[C@H]2C` (stereo partly drawn): the Potency entry in assay [1], in assay [5], in [6], in [20], in [10] and in assay [11] was “inactive” throughout. In addition, the Potency result in [12], in assay [14] and in assay [19] was “inactive” each time. Moreover, the outcome in assay [15] was inactive. Moreover, the Potency in assay [16] is 2.09 µM (active).
For the compound `C=C1C[C@H]2O[C@@H]3[C@@H]4[C@H](CC[C@@](C)(O)[C@@H]42)[C@H](C)COC3(C)[C@@H](OC(=O)CCCCCCC)CC1=O` (stereo partly drawn), the Potency in assay [1] was 21.1 µM (active); in assay [2] it was 8.41 µM (active); in assay [3], 13.2 µM (active); in assay [4], 14.8 µM (active); in assay [8], 23.5 µM (active); in assay [9] it was 5.9 µM (active). Besides, in assay [19], the Potency is 48.4 µM (active). Moreover, the Potency result in assay [5], in assay [6], in assay [20], in [10], in assay [14] and in assay [16] was “inactive” in each case. Moreover, in assay [15], the call was inactive.
With `O[C@H]1C=C2[C@H]3CN(Cc4cc5c(cc43)OCO5)[C@H]2C[C@@H]1O`, the Potency result in assay [2], in assay [10], in [14], in assay [16] and in [18] was “inactive” in each case. Further, the Potency was 9.35 µM (active) in [3]; 5.26 µM (active) in [4]; 10.5 µM (active) in [7]; 7.43 µM (active) in [8]; 6.62 µM (active) in assay [9]; 13.3 µM (active) in assay [13]. In addition, the Potency in assay [19] was 38.4 µM (active). For the same compound, the call in assay [17] was inactive.
